For 20 compounds, AC50 and outcome results are on record in PubChem BioAssay (EPA / NIEHS).

Usually AC50 stands for the concentration giving half of the maximal activity seen.

Test [1] deals with chimpanzee Androgen Receptor (AR), AR (gene 747460) (UniProt O97775). In words: NVS_NR_cAR: NovaScreen (NVS) Nuclear Receptor Binding Assay for chimpanzee Androgen Receptor (AR) (AID 2283346).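 Further: radioligand displacement from AR measured by scintillation counting in a cell-free assay; a loss of bound radioligand signal versus DMSO counts as binding.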 Summed up:
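Cell-free competition binding with insect-cell (Sf9/Sf21) extracted chimpanzee AR; scintillation signal from lysate at 72 h. Screened in duplicate at 25 uM, then concentration-response for actives; fitting relative to DMSO.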

Test [2] deals with Estrogen receptor (Homo sapiens) (UniProt P03372). The test can be described thus: NVS_NR_hER: NovaScreen (NVS) Nuclear Receptor Binding Assay for human Estrogen Receptor (ER) (AID 2283348). The essentials:
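Cell-free MCF7-derived ER preparation, specific radioligand displaced by test compound, read by scintillation counting 18 h post-dosing. Duplicate single-point 25 uM screen, then concentration-response confirmation; DMSO baseline.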

For test [3] the target is unchanged. In words: OT_ER_ERaERa_1440: Odyssey Thera (OT) 24-hour HEK293T Protein-Complementation Assay for Estrogen Receptor-alpha/-alpha Homodimer (AID 2283349).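 Further: hits raise fluorescence above DMSO for agonists and antagonists alike.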 The essentials:
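HEK293T, stable ERα LBD (aa 310-547) homodimer PCA; 24 h compound exposure; mean fluorescence intensity (nuclear for agonists, nuclear plus cytoplasmic for antagonists) vs vehicle; positive fitting direction, DMSO baseline.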

Test [4] has the same target. In words: OT_ER_ERaERa_0480: Odyssey Thera (OT) 8-hour HEK293T Protein-Complementation Assay for Estrogen Receptor-alpha/-alpha Homodimer (AID 2283351).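 Further: rise in fluorescence from reassembled reporter fragments on ERα LBD homodimer in nucleus or whole cell.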 The essentials: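 Read-out: fluorescence intensity rise relative to DMSO, nuclear for agonists, nuclear plus cytoplasmic for antagonists. Construct is the ERα LBD (aa 310-547) homodimer fragment-complementation pair, stably expressed in HEK293T; exposure 8 h.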

For test [5], the target named is T1, Estrogen receptor (Homo sapiens) + Estrogen receptor beta (Homo sapiens) (UniProt P03372+Q92731). In words: OT_ER_ERaERb_0480: Odyssey Thera (OT) 8-hour HEK293T Protein-Complementation Assay for Estrogen Receptor-alpha/-beta Heterodimer (AID 2283352). The essentials: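 Increase in mean fluorescence intensity, measured by laser scanning plate cytometry, reported ER-alpha/ER-beta LBD complementation in HEK293T cells after 8 h chemical exposure. DMSO served as baseline; basal signal is low, punctate and cytoplasmic.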
T1 sequence (P03372 whole entry, looked up, the tested form may be a part): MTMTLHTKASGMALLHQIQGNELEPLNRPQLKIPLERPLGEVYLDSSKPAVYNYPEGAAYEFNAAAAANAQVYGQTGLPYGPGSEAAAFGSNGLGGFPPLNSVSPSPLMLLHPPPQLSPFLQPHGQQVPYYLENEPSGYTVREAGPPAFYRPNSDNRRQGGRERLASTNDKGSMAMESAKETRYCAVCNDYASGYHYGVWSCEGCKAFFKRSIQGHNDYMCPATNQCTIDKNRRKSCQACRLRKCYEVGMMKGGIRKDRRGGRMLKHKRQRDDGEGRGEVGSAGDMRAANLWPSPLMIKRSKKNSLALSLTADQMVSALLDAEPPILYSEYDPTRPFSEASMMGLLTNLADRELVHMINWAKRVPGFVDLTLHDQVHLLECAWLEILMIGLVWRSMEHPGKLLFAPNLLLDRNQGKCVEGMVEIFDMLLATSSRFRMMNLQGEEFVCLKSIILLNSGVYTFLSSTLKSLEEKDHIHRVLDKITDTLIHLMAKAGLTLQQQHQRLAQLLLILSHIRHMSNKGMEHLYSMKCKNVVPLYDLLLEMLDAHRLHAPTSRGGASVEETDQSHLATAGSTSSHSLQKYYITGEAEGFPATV
T1 sequence (Q92731 whole entry, looked up, the tested form may be a part): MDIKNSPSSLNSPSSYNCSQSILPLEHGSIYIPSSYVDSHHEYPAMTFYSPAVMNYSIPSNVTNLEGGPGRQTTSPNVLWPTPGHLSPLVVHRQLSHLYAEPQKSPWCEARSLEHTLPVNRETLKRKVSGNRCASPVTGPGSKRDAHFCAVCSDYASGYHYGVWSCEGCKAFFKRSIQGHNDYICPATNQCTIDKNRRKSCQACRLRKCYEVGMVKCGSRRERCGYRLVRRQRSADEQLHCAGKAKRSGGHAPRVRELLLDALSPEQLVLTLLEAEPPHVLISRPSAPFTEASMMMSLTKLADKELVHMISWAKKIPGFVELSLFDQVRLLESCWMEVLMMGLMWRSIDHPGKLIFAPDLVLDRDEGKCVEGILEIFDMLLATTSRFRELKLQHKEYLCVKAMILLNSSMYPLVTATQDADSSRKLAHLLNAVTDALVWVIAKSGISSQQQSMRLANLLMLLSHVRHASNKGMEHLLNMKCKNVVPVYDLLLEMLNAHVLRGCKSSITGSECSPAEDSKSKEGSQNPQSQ

In test [6] the target is T1, Estrogen receptor (Homo sapiens) + Estrogen receptor beta (Homo sapiens). The test can be described thus: OT_ER_ERaERb_1440: Odyssey Thera (OT) 24-hour HEK293T Protein-Complementation Assay for Estrogen Receptor-alpha/-beta Homodimer (AID 2283356).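 Further: heteromer of ER alpha and ER beta binding domains; hits raise reporter fluorescence and both agonists and antagonists give an increase.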 The essentials: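 Heterodimerisation of ERα (aa 310-547) and ERβ (aa 263-489) ligand binding domains was tracked as fluorescence gain in stably transfected HEK293T cells following 24 h dosing, normalised to DMSO controls.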

Test [7] concerns the target Estrogen receptor beta (Homo sapiens) (UniProt Q92731). In words: OT_ER_ERbERb_0480: Odyssey Thera (OT) 8-hour HEK293T Protein-Complementation Assay for Estrogen Receptor-beta/-beta Homodimer (AID 2283357).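 Further: active means signal gain over DMSO baseline.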 Summed up:
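ER-beta LBD homodimer PCA stably expressed in HEK293T; 8 h compound exposure, then formaldehyde fixation and Draq5 staining. Gain in nuclear/cytoplasmic fluorescence intensity versus DMSO vehicle, read on laser scanning cytometer.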

In test [8] the target is Glucocorticoid receptor (Homo sapiens) (UniProt P04150). In words: NVS_NR_hGR: NovaScreen (NVS) Nuclear Receptor Binding Assay for human Glucocorticoid Receptor (GR) (AID 2283363).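 On AC50: activity is loss of specific radioligand binding signal relative to DMSO.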 Summed up:
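Compounds first tested in duplicate at 25 uM, actives followed up in concentration series. Binding to extracted GR protein measured as competitive radioligand displacement, filter scintillation read 16 h post-dosing, normalised to DMSO.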

Test [9] has as its target Nuclear receptor subfamily 1 group I member 2 (Homo sapiens) (UniProt O75469). The test can be described thus: NVS_NR_hPXR: NovaScreen (NVS) Nuclear Receptor Binding Assay for human Pregnane X Receptor (PXR) (AID 2283365).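 Further: a drop in FRET signal versus DMSO baseline means the compound binds.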 The essentials: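 Binding was measured by time-resolved fluorescence resonance energy transfer after a 2 h exposure of extracted human PXR protein without cells. Compounds were first tested at 25 uM in duplicate, with concentration series for actives; DMSO defined baseline.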

Test [10] concerns the target Androgen Receptor/SRC-1 Co-activator, AR (gene 367) (UniProt P10275). In words: OT_AR_ARSRC1_0960: Odyssey Thera (OT) 16-hour HEK293T Protein-Complementation Assay for Androgen Receptor/SRC-1 Co-activator (AID 2283353).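 Further: actives raise the signal above DMSO so potency reflects increased AR and SRC-1 complex.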 The essentials: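 Readout: 488 nm nuclear-to-cytoplasmic fluorescence ratio from imaging of at least 400 cells per image, 16 h post-dose. Reporter is Venus YFP complementation between AR and SRC-1 fusions, stably expressed in HEK293T; activity scored upward relative to DMSO.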

The target is the same in test [11]. The test can be described thus: OT_AR_ARSRC1_0480: Odyssey Thera (OT) 8-hour HEK293T Protein-Complementation Assay for Androgen Receptor/SRC-1 Co-activator (AID 2283354).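 Further: hits raise the complementation signal above DMSO so AC50 marks enhancers.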 Summed up: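 Reconstituted split-Venus YFP signal from AR–SRC-1 interaction, read by imaging 8 h post-dose in stable HEK293T lines. The 488 nm nucleus-to-cytoplasm ratio (≥400 cells/image) was fitted upward against DMSO.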

Test [12] has as its target rat Androgen Receptor (AR), Ar (gene 24208) (UniProt P15207). In words: NVS_NR_rAR: NovaScreen (NVS) Nuclear Receptor Binding Assay for rat Androgen Receptor (AR) (AID 2283366). The essentials:
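Actives from a duplicate single-concentration (25 uM) primary run went on to concentration series. Displacement of radioligand was counted by filtration and scintillation, 18 h post-dose, using prostate extracts from testosterone-pretreated rats, with DMSO as baseline.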

Test [13] addresses guinea pig Sigma Receptor, Non-selective Binding, SIGMAR1 (gene 100135589) (UniProt Q60492). The test can be described thus: NVS_OR_gSIGMA_NonSelective: NovaScreen (NVS) Nuclear Receptor Binding Assay for guinea pig Sigma Receptor, Non-selective Binding (AID 2283367). Summed up: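 Guinea pig brain membrane sigma sites were labelled with a radioligand, and bound radioactivity was counted after filtration 1 h post-dose. Compounds were screened at 25 uM in duplicate, then retested as concentration series when active.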

In test [14] the target is Retinoic acid receptor alpha (Homo sapiens) (UniProt P10276). In words: NVS_NR_hRAR_Antagonist: NovaScreen (NVS) Nuclear Receptor Binding Assay for human Retinoic Acid Alpha Receptor Antagonism (RAR) (AID 2283358). The essentials: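 RARalpha antagonism was read by TR-FRET as loss of binding signal versus DMSO, 2 h after chemical addition, in a biochemical format. Single-concentration duplicates (25 uM) were run first, and actives were retested in concentration series.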
Sequence of Retinoic acid receptor alpha (Homo sapiens) (P10276 whole entry, looked up): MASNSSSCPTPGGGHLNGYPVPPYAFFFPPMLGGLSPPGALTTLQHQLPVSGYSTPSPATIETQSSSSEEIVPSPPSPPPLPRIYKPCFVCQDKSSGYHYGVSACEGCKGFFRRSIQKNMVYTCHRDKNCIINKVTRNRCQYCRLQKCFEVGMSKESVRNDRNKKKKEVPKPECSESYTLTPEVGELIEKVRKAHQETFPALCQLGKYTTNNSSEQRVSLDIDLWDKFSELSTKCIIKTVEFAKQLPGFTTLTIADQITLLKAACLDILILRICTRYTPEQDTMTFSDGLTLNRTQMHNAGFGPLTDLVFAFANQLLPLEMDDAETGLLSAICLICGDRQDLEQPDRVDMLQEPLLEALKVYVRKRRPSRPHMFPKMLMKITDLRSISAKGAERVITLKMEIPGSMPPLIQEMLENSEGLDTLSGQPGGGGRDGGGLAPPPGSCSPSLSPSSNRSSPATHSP

Another test has as its target PGR (gene 5241) (UniProt P06401). The test can be described thus: NVS_NR_hPR: NovaScreen (NVS) Nuclear Receptor Binding Assay for human Progestron Receptor (PR) (AID 2283360).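 Further: active means loss of bound radioligand signal versus DMSO baseline.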 Summed up:
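Cell-free radioligand binding using receptor protein extracted from T47D cells, read by scintillation counting 18 hours after dosing. Loss of signal relative to DMSO baseline indicates displacement; primary screen single concentration 25 uM in duplicate, actives followed in concentration series.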

Test [15] deals with rat Mineralocorticoid Receptor (MR), Nr3c2 (gene 25672) (UniProt P22199). In words: NVS_NR_rMR: NovaScreen (NVS) Nuclear Receptor Binding Assay for rat Mineralocorticoid Receptor (MR) (AID 2283355). The essentials:
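Primary HTS ran in duplicate at a single 25 uM concentration, with concentration-series follow-up for actives. Receptor source: adrenalectomized rat brain supernatant, cell-free. Radioligand displacement read by scintillation at 24 h, relative to DMSO baseline.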

Test [16] addresses Retinoic acid receptor alpha (Homo sapiens) (UniProt P10276). In words: NVS_NR_hRARa_Agonist: NovaScreen (NVS) Nuclear Receptor Binding Assay for human Retinoic Acid Alpha Receptor Agonism (RAR) (AID 2283361). The essentials:
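Agonist-mode TR-FRET binding format using extracted protein, measured at 2 h post-dosing. Initial duplicate single-point screen at 25 uM preceded concentration series for actives; activity was normalized to DMSO baseline.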

Records with an inconclusive call do not appear. Activity calls are given as the source filed them. How the source made its calls: active means hit-call score of the fitted dose curve at least 0.9, where 1 is the maximum; inconclusive means response in the unintended direction; inactive means score below 0.9.

Sequence of Androgen Receptor/SRC-1 Co-activator, AR (gene 367) (P10275 whole entry, looked up, the tested form may be a part): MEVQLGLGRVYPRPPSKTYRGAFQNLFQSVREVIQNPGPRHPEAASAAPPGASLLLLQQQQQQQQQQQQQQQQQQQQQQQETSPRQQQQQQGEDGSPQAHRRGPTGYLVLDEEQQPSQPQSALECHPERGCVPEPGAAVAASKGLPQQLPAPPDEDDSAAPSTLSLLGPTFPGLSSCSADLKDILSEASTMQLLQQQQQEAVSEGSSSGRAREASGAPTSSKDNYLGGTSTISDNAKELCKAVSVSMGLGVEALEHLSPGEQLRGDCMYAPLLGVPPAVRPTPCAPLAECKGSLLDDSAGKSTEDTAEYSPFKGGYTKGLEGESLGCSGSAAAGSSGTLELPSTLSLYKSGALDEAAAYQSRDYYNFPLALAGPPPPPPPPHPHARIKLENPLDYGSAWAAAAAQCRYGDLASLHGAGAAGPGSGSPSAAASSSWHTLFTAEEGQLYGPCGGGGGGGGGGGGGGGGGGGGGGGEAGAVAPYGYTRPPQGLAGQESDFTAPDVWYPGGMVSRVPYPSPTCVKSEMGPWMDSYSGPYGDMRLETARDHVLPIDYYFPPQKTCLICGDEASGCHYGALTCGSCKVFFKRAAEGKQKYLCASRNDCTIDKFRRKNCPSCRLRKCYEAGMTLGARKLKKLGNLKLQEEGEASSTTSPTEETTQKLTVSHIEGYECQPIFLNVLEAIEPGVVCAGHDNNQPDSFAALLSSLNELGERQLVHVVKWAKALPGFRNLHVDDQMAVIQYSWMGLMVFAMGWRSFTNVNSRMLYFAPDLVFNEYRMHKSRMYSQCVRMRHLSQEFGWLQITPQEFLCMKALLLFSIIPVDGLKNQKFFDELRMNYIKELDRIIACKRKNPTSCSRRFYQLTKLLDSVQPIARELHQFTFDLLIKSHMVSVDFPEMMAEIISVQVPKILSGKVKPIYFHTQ
Sequence of guinea pig Sigma Receptor, Non-selective Binding, SIGMAR1 (gene 100135589) (Q60492 whole entry, looked up): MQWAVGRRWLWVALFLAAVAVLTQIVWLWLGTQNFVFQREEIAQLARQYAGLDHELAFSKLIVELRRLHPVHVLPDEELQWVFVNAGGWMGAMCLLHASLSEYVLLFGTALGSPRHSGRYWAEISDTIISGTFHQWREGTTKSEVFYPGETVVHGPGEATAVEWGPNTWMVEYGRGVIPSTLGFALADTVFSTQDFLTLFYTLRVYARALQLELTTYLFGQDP
Sequence of Nuclear receptor subfamily 1 group I member 2 (Homo sapiens) (O75469 whole entry, looked up): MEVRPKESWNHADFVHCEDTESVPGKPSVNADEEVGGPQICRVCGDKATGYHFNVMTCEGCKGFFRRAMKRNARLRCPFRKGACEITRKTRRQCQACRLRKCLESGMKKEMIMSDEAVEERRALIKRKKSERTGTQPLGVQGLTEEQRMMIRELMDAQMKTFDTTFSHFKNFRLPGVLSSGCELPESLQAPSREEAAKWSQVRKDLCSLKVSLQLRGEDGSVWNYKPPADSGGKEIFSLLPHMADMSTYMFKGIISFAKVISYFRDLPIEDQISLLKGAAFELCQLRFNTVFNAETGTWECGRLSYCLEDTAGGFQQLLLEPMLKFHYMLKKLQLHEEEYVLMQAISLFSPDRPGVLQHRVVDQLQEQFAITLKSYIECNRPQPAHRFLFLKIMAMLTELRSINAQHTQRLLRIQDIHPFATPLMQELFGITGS
Sequence of Glucocorticoid receptor (Homo sapiens) (P04150 whole entry, looked up): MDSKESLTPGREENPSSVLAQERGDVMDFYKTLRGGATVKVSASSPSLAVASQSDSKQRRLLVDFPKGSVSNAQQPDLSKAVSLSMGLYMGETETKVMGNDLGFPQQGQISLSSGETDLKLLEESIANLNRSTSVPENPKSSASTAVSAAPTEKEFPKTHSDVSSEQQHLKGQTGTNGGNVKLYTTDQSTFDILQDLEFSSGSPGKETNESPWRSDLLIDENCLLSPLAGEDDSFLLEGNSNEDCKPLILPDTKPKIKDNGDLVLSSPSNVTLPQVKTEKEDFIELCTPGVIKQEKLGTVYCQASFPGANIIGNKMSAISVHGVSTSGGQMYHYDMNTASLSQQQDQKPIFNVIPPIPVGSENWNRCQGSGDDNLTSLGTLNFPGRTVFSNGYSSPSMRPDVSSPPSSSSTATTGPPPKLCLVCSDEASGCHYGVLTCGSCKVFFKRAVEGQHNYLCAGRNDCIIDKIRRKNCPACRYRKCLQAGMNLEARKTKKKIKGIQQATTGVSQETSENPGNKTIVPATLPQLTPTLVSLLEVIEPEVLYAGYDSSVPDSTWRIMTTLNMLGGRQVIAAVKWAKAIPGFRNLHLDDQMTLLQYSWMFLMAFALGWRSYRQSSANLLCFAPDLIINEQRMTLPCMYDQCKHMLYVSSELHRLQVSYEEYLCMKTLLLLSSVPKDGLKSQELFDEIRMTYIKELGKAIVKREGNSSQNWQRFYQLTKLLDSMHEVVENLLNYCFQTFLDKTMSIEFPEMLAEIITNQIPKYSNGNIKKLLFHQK
Sequence of Estrogen receptor (Homo sapiens) (P03372 whole entry, looked up): as the sequence (P03372 whole entry, looked up, the tested form may be a part) above

Turning to `CC(C)(C)C(=O)C(Oc1ccc(Cl)cc1)n1cncn1` (configuration not stated), the AC50 in [1] is 19.6 µM (active); in test [6], 58.6 µM (active); in test [9], 2.31 µM (active). Also, the compound was called inactive in test [2], in [3], in test [4], in [5], in test [7] and in [8].
Turning to `Nc1c(Cl)c(Cl)nc(C(=O)O)c1Cl`, the compound was called inactive in [3], in [4], in test [5], in test [6] and in [7].
As to `COP(=S)(OC)SCn1nnc2ccccc2c1=O`, in test [1], the AC50 is 16.1 µM (active). Besides, the compound was classed as inactive in [4], in test [5], in test [10], in test [11], in test [6] and in test [7]. In addition, the call in [12] was inactive.
As to `CC1(C)CON(Cc2ccccc2Cl)C1=O`, the compound was classed as inactive in test [3], in test [4], in [5], in [6] and in [7]. In addition, the AC50 in test [13] was 15.2 µM (active).
Take `CCCCC(C#N)(Cn1cncn1)c1ccc(Cl)cc1` (configuration not stated): the result in test [2], in test [4], in [14] and in [8] was inactive.
On to `CCN(CC)c1nc(C)cc(OP(=S)(OC)OC)n1`, for which the result (in test [2]; in test [4]; in test [14]; in the test with PGR (gene 5241)) was inactive. In addition, the AC50 in test [5] was 19.9 µM (active); in test [6], 34.9 µM (active); in test [7], 30.7 µM (active); in [8] it was 9.72 µM (active).
Consider `COP(=O)(OC)O/C(C)=C/C(=O)N(C)C`, for which the compound was classed as inactive in test [3], in test [4], in [5], in test [6] and in test [7].
On to `CN=C=S`, for which the outcome (in test [3]; in [4]; in test [14]; with PGR (gene 5241)) was inactive.
As to `CNC(=O)N(C)c1nnc(C(C)(C)C)s1`, the compound was called inactive in test [4], in test [5] and in test [6].
Regarding `CC(C)N1C(=O)c2ccccc2NS1(=O)=O`, the compound was classed as inactive in test [4] and in test [15]. Further, in [16], the concentration at half-maximal activity (AC50) was 6.37 µM (active).
Consider `CCCN(CC)CC1COC2(CCC(C(C)(C)C)CC2)O1` (configuration not stated), for which the outcome in [4], in test [7], in test [8] and in test [9] was inactive. Also, the AC50 is 32.2 µM (active) in test [6] and 0.0101 µM (active) in test [13].
As for `CCOc1cc(C(C)(C)C)ccc1C1COC(c2c(F)cccc2F)=N1` (configuration not stated), the call in test [3], in [5], in [15], in test [6], in [7] and in test [14] was inactive. Besides, the AC50 in test [10] is 20.1 µM (active); in test [11] it was 20.4 µM (active).
`Clc1nc(Cl)nc(Nc2ccccc2Cl)n1`: the result in test [4], in test [5], in [6] and in test [7] was inactive.
In the case of `CCOP(=S)(OCC)Oc1nc(Cl)n(C(C)C)n1`, in test [4], the call was inactive.
As to `CC(C)Nc1nc(Cl)nc(NC(C)C)n1`, the compound was classed as inactive in test [3], in [5] and in [6].
Turning to `CC1(C)C(C(=O)OC(C#N)c2cccc(Oc3ccccc3)c2)C1(C)C` (configuration not stated), the call in test [4], in test [5], in test [6] and in test [7] was inactive.
`N#CN=C1SCCN1Cc1ccc(Cl)nc1`: the result in test [4] and in test [13] was inactive.
`C=CCOC(=O)C(C)(C)OC(=O)c1cc(-n2c(=O)cc(C(F)(F)F)n(C)c2=O)ccc1Cl`: the call in test [3], in test [5], in test [6] and in test [7] was inactive.
Regarding `CCNP(=S)(OC)O/C(C)=C/C(=O)OC(C)C` (configuration not stated), the call in test [4], in [6], in test [7] and in test [9] was inactive.
In the case of `CC(C)NC(=O)N1CC(=O)N(c2cc(Cl)cc(Cl)c2)C1=O`, the outcome in test [4] was inactive.
